# PubChem BioAssay
# Active and inactive are the calls of the source. How the calls were made is not given here.
# Molecular target: Pantothenate synthetase (Mycobacterium tuberculosis (strain ATCC 25618 / H37Rv)) (UniProt P9WIL5)
# Assay: Recombinant Mtb pantothenate synthetase (PanC) inhibitors, coupled enzyme, confirmatory (AID 375);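 further: 0% = full reaction with vehicle and 100% = no enzyme background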
# Conditions: coupled enzyme assay; at 10 µM, active compounds read high
# Sequence of Pantothenate synthetase (Mycobacterium tuberculosis (strain ATCC 25618 / H37Rv)) (P9WIL5 whole entry, looked up): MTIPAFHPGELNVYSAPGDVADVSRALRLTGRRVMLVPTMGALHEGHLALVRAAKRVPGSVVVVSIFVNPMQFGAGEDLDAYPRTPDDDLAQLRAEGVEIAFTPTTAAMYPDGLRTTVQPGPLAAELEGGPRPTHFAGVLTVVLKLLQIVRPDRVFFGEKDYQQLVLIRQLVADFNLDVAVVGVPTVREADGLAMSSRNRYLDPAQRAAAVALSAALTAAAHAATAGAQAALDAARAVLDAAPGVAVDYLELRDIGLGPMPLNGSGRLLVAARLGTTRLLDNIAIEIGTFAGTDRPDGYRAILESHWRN
row,SMILES,inhibition
1,CCn1c(=N)n(CC(O)COc2cccc(C)c2)c2ccccc21 (stereo not drawn),4% (inactive)
2,CC(C)N(CCC(C(N)=O)(c1ccccc1)c1ccccn1)C(C)C (stereo not drawn),0% (inactive)
3,Cc1ccccc1NC(=O)N1C2CCCC1CC(NC(=O)C1CC1)C2 (stereo not drawn),14% (inactive)
4,CCOc1ccccc1OCC(=O)NCc1ccco1,0% (inactive)
5,CN(C)c1ccc(CNC2CC(C)(C)NC(C)(C)C2)cc1,0% (inactive)
6,O=C(NC(NC1CCS(=O)(=O)C1)C(=O)c1cccs1)c1ccccc1 (stereo not drawn),1% (inactive)
7,C[N+]1(C)CCc2cc3c(cc2[C@H]1[C@@H]1OC(=O)c2c1ccc1c2OCO1)OCO3,0% (inactive)
8,COC(=O)c1cc2oc(C)cc2n1CC(=O)N(C)c1ccccc1,0% (inactive)
9,Cc1ccccc1-n1nnnc1SCC(=O)Nc1ccc(S(=O)(=O)N2CCCC2)cc1,0% (inactive)
10,CCOC(=O)c1nnc2cc(-c3ccc(Br)cc3)nn2c1C,0% (inactive)
11,c1ccc2c(c1)OCC(C1=NCCN1)O2 (stereo not drawn),0% (inactive)
12,C=Cn1nc(C)c2ccccc2c1=O,0% (inactive)
13,COc1ccc(OC)c(C(O)C(C)N)c1 (stereo not drawn),0% (inactive)
14,Cc1cc2ncn(N)c2cc1C,9% (inactive)
15,Cc1ccc(C)c(N(CC(=O)NCc2ccco2)C(=O)CCC(=O)Nc2ccccn2)c1,0% (inactive)
16,COc1ccc(C2N(C(=O)c3ccccc3)CCN2C(=O)c2ccccc2)cc1,0% (inactive)
17,O=S1(=O)CC(N2CCCCC2)C(N2CCCCC2)C1 (stereo not drawn),6% (inactive)
18,CCOC(=O)c1cnc(-n2nc(C)cc2C)nc1Nc1ccc(N(C)C)cc1,8% (inactive)
